# Data as given in PubChem BioAssay.
# Legend:
# [1] = tested on: Human papillomavirus type 1a protein E7 (residues 44-93); assay: HPV1a E7 fragment binders on microarrays, primary screen, biochemical, small-molecule microarray, residues 44-93, 635 nm fluorescence (AID 1108); conditions: small-molecule microarray binding, fluorescence 635 nm; higher = more signal;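 also: E7 fragment applied at 1 µg/mL in TBST for 1 h at 4 C; score combines spot fluorescence with its signal to noise ratio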
# [2] = modulators of HCV replicon luciferase signal, primary screen, HCV replication inhibitor project, Huh7 cells, luciferase reporter (AID 1109); conditions: 48 h, higher = more signal;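 also: huh7 hepatoma cells harbouring a luciferase neomycin HCV replicon reporter; luciferase luminescence as measure of HCV replicon replication; test concentration not given here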
# [3] = biological target: Left-right determination factor 2 (Homo sapiens) (UniProt O00292); assay: LEFTY2 binders on small-molecule microarrays, primary screen, biochemical, small-molecule microarray, 635 nm fluorescence scan (AID 1110); conditions: LEFTY2 binding, higher = more signal
# Sequence of Left-right determination factor 2 (Homo sapiens) (O00292 whole entry, looked up): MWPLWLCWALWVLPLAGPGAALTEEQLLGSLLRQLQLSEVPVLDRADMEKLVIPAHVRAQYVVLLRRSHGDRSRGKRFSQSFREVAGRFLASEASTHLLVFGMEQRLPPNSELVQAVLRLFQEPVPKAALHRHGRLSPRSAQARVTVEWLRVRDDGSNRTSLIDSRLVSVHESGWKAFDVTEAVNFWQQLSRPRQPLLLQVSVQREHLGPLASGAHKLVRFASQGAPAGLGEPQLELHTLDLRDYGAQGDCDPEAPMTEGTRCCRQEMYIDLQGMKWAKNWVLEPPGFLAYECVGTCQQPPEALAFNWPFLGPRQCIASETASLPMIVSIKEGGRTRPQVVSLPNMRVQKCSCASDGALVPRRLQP
# [4] = biological target: Calmodulin-1 (Homo sapiens) (UniProt P0DP23); assay: CALM1 binders on microarrays, EGTA buffer, profiling panel, biochemical, small-molecule microarray, Cy5-labelled CALM1 (AID 1111); conditions: Cy5-CALM1 binding fluorescence, higher = more signal;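 also: labelled calmodulin applied in Tris saline Tween buffer holding calcium plus EGTA and DTT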
# [5] = biological target: Calmodulin-1 (Homo sapiens) (UniProt P0DP23); assay: calcium-bound CALM1 binders on microarrays, profiling panel, artefact control for SMM control-protein annotation, biochemical, small-molecule microarray, Cy5-labelled CALM1, plus calcium (AID 1112); conditions: Cy5-CALM1 binding fluorescence, higher = more signal;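 also: score merges spot fluorescence with signal to noise from triplicate slides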
# [6] = small-molecule microarray binders of probe aWnt5a, primary screen, biochemical, biotinylated probe, 635/667 nm fluorescence (AID 1113); conditions: higher = more signal;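 also: score merges 667 nm fluorescence intensity with signal-to-noise per printed feature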
# [7] = small-molecule microarray binders of probe aShh, primary screen, biochemical, biotinylated probe, 635/667 nm fluorescence (AID 1114); conditions: higher = more signal;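 also: probe is biotin-labelled aShh protein from a stem cell growth factor screen; measures binding of labelled protein to compounds printed on the slide; score merges feature fluorescence at 667 nm with signal-to-noise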
# [8] = small-molecule microarray binders of probe aNog, primary screen, biochemical, biotinylated probe, 635/667 nm fluorescence (AID 1115); conditions: higher = more signal;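 also: probe is biotinylated aNog protein used at 0.15 µg/mL for 1 h at 4 C; z-score combines 667 nm fluorescence of each spot with its signal to noise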
# [9] = biological target: Torsin-1A-interacting protein 1 (Homo sapiens) (UniProt Q5JTV8); assay: LAP1 binders from COS7 cell lysate, primary screen, small-molecule microarray, 635/667 nm fluorescence (AID 1116); conditions: COS7-hLAP1 lysate binding, 635 nm fluorescence, higher = more signal
# Sequence of Torsin-1A-interacting protein 1 (Homo sapiens) (Q5JTV8 whole entry, looked up): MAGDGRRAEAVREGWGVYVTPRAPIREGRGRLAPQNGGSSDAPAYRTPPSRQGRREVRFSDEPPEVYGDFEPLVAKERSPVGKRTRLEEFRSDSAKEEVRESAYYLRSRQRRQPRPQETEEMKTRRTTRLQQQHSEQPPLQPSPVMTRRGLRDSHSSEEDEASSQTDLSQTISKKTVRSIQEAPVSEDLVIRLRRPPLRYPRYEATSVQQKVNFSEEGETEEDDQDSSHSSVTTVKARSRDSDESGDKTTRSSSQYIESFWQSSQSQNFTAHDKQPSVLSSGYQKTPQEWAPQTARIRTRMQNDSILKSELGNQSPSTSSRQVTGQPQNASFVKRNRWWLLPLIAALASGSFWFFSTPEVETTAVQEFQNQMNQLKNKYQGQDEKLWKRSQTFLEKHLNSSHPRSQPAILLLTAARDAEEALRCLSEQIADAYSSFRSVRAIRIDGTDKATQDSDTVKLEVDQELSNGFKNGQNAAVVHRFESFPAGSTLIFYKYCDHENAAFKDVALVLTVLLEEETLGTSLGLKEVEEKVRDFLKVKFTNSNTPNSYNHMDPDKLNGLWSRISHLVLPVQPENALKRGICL
# [10] = biological target: Alpha-bungarotoxin (Bungarus multicinctus) (UniProt P60615); assay: alpha-bungarotoxin binders on microarray, profiling panel, artefact control for SMM control protein annotation, biochemical, small-molecule microarray, Alexa647 label, 635/667 nm fluorescence (AID 1117); conditions: alpha-BTX-A647 binding fluorescence, higher = more signal
# Sequence of Alpha-bungarotoxin (Bungarus multicinctus) (P60615 whole entry, looked up): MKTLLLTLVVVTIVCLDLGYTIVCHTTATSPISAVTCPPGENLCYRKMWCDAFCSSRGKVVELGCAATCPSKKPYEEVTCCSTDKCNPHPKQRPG
SMILES,composite z-score [1],z-score [2],composite z-score [3],composite z-score [4],composite z-score [5],composite z-score [6],composite z-score [7],composite z-score [8],composite z-score [9],composite z-score [10]
C=CCOC(=O)[C@@H]1[C@H]2C(=O)O[C@H](c3ccccc3)[C@H](c3ccccc3)N2[C@H](c2ccc(OCCOC(=O)[C@H]3C[C@H]4C(=O)N[C@@H](CCCCN(C)C)C(=O)N4[C@H]3c3cccc(OCCO)c3)cc2)[C@@]12C(=O)Nc1ccccc12,0.313,-0.772,-1.19,0.12,0.177,-0.033,0.584,0.511,0.518,0.175
CN1C(=O)C2C=CC(C(O)COCc3ccccc3)N(Nc3ccc([N+](=O)[O-])cc3[N+](=O)[O-])C2C1=O (stereo not given),0.826,-0.295,-0.759,-0.528,-0.626,0.173,-0.328,0.702,0.503,0.814
O=C1NC(=O)C2C1C=CC(C(O)C(c1ccccc1)c1ccccc1)N2Nc1ccccn1 (stereo not given),-1.31,-0.246,0.702,-0.67,0.295,0.278,-0.119,0.328,1.63,-0.143
COCCOC(=O)N1C(=O)[C@@]2(c3cc(C#CCNC(N)=O)ccc31)[C@H](C(=O)N1CCN(c3ncccn3)CC1)[C@H]1C(=O)O[C@H](c3ccccc3)[C@H](c3ccccc3)N1[C@@H]2c1ccc(O)cc1,-0.381,0.894,-1.67,-0.777,-0.686,-0.408,-0.461,-0.294,-0.92,0.165
C=CCNC(=O)[C@H]1[C@@H]2C(=O)O[C@@H](c3ccccc3)[C@@H](c3ccccc3)N2[C@@H](c2ccc(O)cc2)[C@]12C(=O)Nc1ccc(C#CCC(C(=O)OC)C(=O)OC)cc12,-0.952,-0.174,-0.243,-0.416,-0.401,-0.0495,0.171,-0.302,0.49,0.0559
C=CCN1C(=O)[C@]2(O[C@H](CCO)[C@@H]([Si](C)(C)c3ccc(OC)cc3)[C@@H]2C)c2cc(N3C(=O)c4ccccc4Oc4ccccc43)ccc21,1.3,-5.05,0.28,1.2,0.323,-0.0203,-0.0709,-0.158,-0.0465,0.378
O=C(CS)NCCCCCCNC(=O)[C@H]1C[C@H]2C(=O)NCC(=O)N2[C@H]1c1cccc(OCCO)c1,0.864,0.36,0.281,0.214,0.214,0.0079,0.123,0.113,0.469,1.36
CCOC(=O)C[C@H]1[C@H](OC(=O)c2ccccc2-c2ccccc2)[C@@H](NC(=O)CC(C)C)c2cc(OCCCO)ccc2N1C(=O)c1ccccc1,0.0819,-0.783,0.466,-0.0923,-0.497,-0.124,-0.289,-0.189,0.222,0.23
C=CC[C@]1(C(=O)NCC(O)CO)N=C(c2ccc(OCCCO)cc2)O[C@H]1c1ccccc1CN=[N+]=[N-] (stereo not given in full),0.551,-1.06,-0.696,1.34,0.262,0.0181,-0.0146,-0.516,3.34,0.138
CCCCN1CC=CC23O[C@@H]4C=CCCOC(=O)C4[C@H]2C(=O)N(CCO)[C@@H]3C1=O (stereo not given in full),-0.548,-0.161,-1.02,-0.555,-0.436,-0.298,0.149,-0.249,-0.997,-0.363
CCCN1C(=O)[C@@]2(c3ccc([N+](=O)[O-])cc3)CC(=O)N(C3CCCCC3)[C@@H]2c2ccc(CO)cc21,0.202,-0.136,0.445,-0.0766,-0.567,-0.18,-0.225,-0.0165,-0.349,-0.171
C=C(CCCC)C(=O)CC[C@@H](OC(C)=O)c1ccc(OCCO)cc1,0.159,-1.98,0.125,-0.537,-1.29,-0.1,-0.0035,-0.113,3.18,-0.127
COCCOC(=O)N1C(=O)[C@@]2(c3cc(C#CCNC(N)=O)ccc31)[C@H](C(N)=O)[C@H]1C(=O)O[C@H](c3ccccc3)[C@H](c3ccccc3)N1[C@@H]2c1ccc(O)cc1,-0.109,0.494,-0.0417,0.062,0.662,-0.0384,0.288,-0.0245,0.0743,-0.285
C#CCN(C(=O)OC(C)(C)C)[C@H](CO)c1ccccc1,0.486,0.712,0.353,-0.528,-0.964,-0.18,-0.138,-0.141,0.391,0.0876
CCCCCCCCCCC(O)C1C=CC2C(=O)N(C)C(=O)C2N1Nc1ccccc1 (stereo not given),0.164,-0.28,-2.42,0.194,1.19,-0.252,-0.121,0.101,0.504,-0.868
CN1C(=O)C2C=CC(C(O)c3cccs3)N(N(c3ccccc3)c3ccccc3)C2C1=O (stereo not given),1.28,0.053,-0.632,1.07,0.831,0.143,0.131,-0.267,0.713,1.79
